# Assay outcomes: PubChem, NMMLSC
# MEKK3 PB1 HTS = raises or lowers MEK5 binding to the human MEKK3 PB1 domain; AID 1529; actives 1.4% (n = 290,000); Q99759; bead-based flow cytometry, Alexa488-MEK5 binding to MEKK3; actives lie on both sides; 0 = blocked by unlabeled MEK5, 100 = vehicle; binding response (% of control), % at 10 µM;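 active = binding response more than 3 SD above or below the average of its plate-row segment, actives on both sides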;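 note: Alexa488 bead fluorescence after subtracting the streptavidin-only scavenger bead signal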
# MEKK2 mut-MEK5 = signal of MEK5 binding to mutant human MEKK2 PB1 domain | actives 0.35% (n = 290,000) | bead flow cytometry, Alexa488-MEK5 binding to MEKK2 mutant | percent response, % at 10 µM; in the data active = percent response above about 24%, passing the limit was not always enough
# MEKK2 WT-MEK5 = raises or lowers MEK5 binding to wildtype human MEKK2 PB1 domain; AID 1531; Q9Y2U5; bead flow cytometry, Alexa488-MEK5 binding to MEKK2 WT; actives lie on both sides; binding response (% of control), % at 10 µM; actives 1.1% (n = 290,000); in the data active = binding response below about 67% or above about 130%
# GRK2 aptamer HTS = human GRK2 inhibition via aptamer displacement; actives 0.59% (n = 330,000); inhibition of aptamer binding, % at 10 µM; AID 488847; bead flow cytometry, FAM-aptamer displacement from GRK2; P25098;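 active = inhibition of aptamer binding above 40%, roughly 3 SD of noise, on plates passing a quality check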;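 note: median bead fluorescence of bound FAM aptamer so fluorescent compounds give negative values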
# Beta2AR agonist = agonists of human beta-2 adrenergic receptor inducing internalization. P07550. response, % (test concentration not listed). actives 0.43% (n = 340,000). Am2.2-beta2AR cells, FAP receptor internalization, flow cytometry. AID 504454;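 active = response above a set limit, near 3 SD of response in nonfluorescent compounds, cut at about 42% in these data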
# Target sequence (P07550 whole entry, looked up): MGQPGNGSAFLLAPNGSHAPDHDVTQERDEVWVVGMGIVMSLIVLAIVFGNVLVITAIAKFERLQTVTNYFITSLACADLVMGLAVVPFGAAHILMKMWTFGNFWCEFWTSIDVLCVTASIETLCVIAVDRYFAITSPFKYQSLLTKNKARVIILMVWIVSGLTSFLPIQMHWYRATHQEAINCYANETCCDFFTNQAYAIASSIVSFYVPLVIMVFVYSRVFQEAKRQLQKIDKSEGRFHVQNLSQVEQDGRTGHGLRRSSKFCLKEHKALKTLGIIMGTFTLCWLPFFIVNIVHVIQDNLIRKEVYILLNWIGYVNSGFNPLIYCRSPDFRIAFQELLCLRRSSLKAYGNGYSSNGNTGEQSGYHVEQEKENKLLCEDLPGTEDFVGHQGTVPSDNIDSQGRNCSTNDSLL
# MEKK2wt confirm = raises or lowers MEK5 binding to wildtype human MEKK2, retest | shares compounds with MEKK3 PB1 HTS | bead flow cytometry, Alexa488-MEK5 binding to MEKK2 WT; actives lie on both sides | binding response (% of control), % at 10 µM | actives 2.4% (n = 5,900); in the data active = binding response below about 16% or above about 210%; inactive = in between
# MEKK2mut confirm = signal of MEK5 binding to mutant human MEKK2, retest; actives 2% (n = 5,900); percent response, % at 10 µM; bead flow cytometry, Alexa488-MEK5 binding to MEKK2 mutant; shares compounds with MEKK3 PB1 HTS; in the data active = percent response mostly above about 71%, no sharp cut-off; inactive = mostly below about 38%;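 note: higher means compound restores mutant binding toward wildtype level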
# MEKK3-MEK5 inh = confirmation of inhibitors of MEK5 binding to human MEKK3; shares compounds with MEKK3 PB1 HTS; bead flow cytometry, Alexa488-MEK5 binding to MEKK3; stronger effect = lower value; binding response (% of control), % at 10 µM; actives 1.8% (n = 5,900); AID 1894;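 active = binding response below 72% of control, or above a set upper limit, though filed actives all read lower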
# Hits are given with their value; . = inactive; / = not tested or not shown; [ ] = remark or other dose. This is a sample that favours compounds with a hit; in the whole collection about 2.9% have one here.
SMILES,MEKK3 PB1 HTS,MEKK2 mut-MEK5,MEKK2 WT-MEK5,GRK2 aptamer HTS,Beta2AR agonist,MEKK2wt confirm,MEKK2mut confirm,MEKK3-MEK5 inh
COc1cc(-c2nc(-c3ccc(NC(=O)c4ccc5c(c4)OCO5)cc3)no2)cc(OC)c1OC,.,.,45[inhibitor],.,.,.,.,.
COc1ccc(C[C@H]2CN3C(=NC[C@H]3Cc3ccccc3)N2CCNC(=O)CCC2CCCCC2)cc1,.,.,164,/,.,.,.,.
O=C(NC1CCSc2ccccc21)c1cccc([N+](=O)[O-])c1 (configuration not stated),.,.,.,.,.,/,/,/
C/C=C(\C)C(=O)NCCN1C2=NC[C@H](Cc3ccccc3)N2C[C@@H]1Cc1ccc(OC)cc1,.,.,153,.,.,.,.,.
CC(=O)Nc1ccccc1C(=O)C(=O)Nc1cccc(C(=O)NCc2ccc(C)cc2)c1,134,.,.,.,/,.,.,.
O=C1/C(=C/c2ccncc2)SC(=S)N1N1CCOCC1,42[inhibitor],.,37[inhibitor],.,.,.,.,.
CC(C)(C)Cc1nnc(NC(=O)CCc2ccccc2)s1,.,.,.,.,.,/,/,/
O=C(O)CSc1nnc(-c2cccc(S(=O)(=O)N3CCOCC3)c2)n1-c1ccc(F)cc1,/,/,/,.,.,/,/,/
COCCSc1nnc(NC(=O)CS(=O)(=O)c2ccc(C)cc2)s1,.,.,.,.,.,/,/,/
Cn1cnnc1SCc1ccc(C(=O)N/N=C(/CCC(=O)O)c2ccc(C(C)(C)C)cc2)cc1,/,/,/,/,.,/,/,/
CC(=O)N1CCN(c2ccc(Nc3ncnc4c3oc3ccccc34)cc2)CC1,81.0[inhibitor],.,.,.,.,.,.,.
CC(C)Oc1ccc(C(=O)N2CCCc3ccccc32)cc1,123,.,.,.,.,.,.,.
COc1ccc(-c2cc(CCCC(=O)NCCc3ccccc3)no2)cc1,0.0[inhibitor],.,-15[inhibitor],.,.,.,.,.
Cc1ccc(N=Cc2sc(O)c3ccccc23)c(C)c1,.,.,135,.,.,.,.,.
CCCCCCCC(=O)N/N=C/c1ccco1,.,.,.,.,.,/,/,/
CN1CCC2(CC1)N=C(c1ccc(F)cc1)C(=S)N2C(=O)c1ccc(C(C)(C)C)cc1,.,.,147.0,.,.,.,.,.
COc1cc(OC)cc(C(=O)NNC(=O)CCc2nc3ccccc3c(=O)[nH]2)c1,/,/,/,.,.,/,/,/
CCOC(=O)N1CCN(C(=O)c2ccc3c(=O)n(CCc4ccccc4)c(=O)[nH]c3c2)CC1,125.0,.,.,.,.,.,.,.
O=C(NCCc1c[nH]c2ccccc12)C(=O)NCC(c1ccco1)N1CCN(c2ccccc2)CC1 (configuration not stated),.,.,.,.,.,/,/,/
O=C(COC(=O)Cc1ccsc1)Nc1ccc(Cl)cc1F,/,/,/,.,.,/,/,/
COc1cc2c(oc(=O)c3cc(C)cc(OC)c32)c2c(C3OC(C)C(O)C(C)(O)C3O)ccc(O)c12 (configuration not stated),/,/,/,/,.,/,/,/
COc1ccc(C(=O)N/C(=C\c2ccco2)C(=O)OCc2ccco2)cc1,.,.,.,.,.,/,/,/
O=C(Cn1cc2c(n1)CCCC2)NCCCN1CCCC1,.,.,134,.,.,.,.,.
Cc1cc(C)n(-c2nc(SCCN(C)C)c3c4c(sc3n2)CCCC4)n1,124.0,49.0,211.0,.,.,.,.,.
CC1CCCN(S(=O)(=O)c2cccc(C(=O)OCC(=O)N(C)Cc3c(F)cccc3Cl)c2)C1 (configuration not stated),/,/,/,.,.,/,/,/
SMILES,MEKK3 PB1 HTS,MEKK2 mut-MEK5,MEKK2 WT-MEK5,GRK2 aptamer HTS,Beta2AR agonist,MEKK2wt confirm,MEKK2mut confirm,MEKK3-MEK5 inh
CCCCCCCCCCC[N+](C)(C)CC/C=C1/c2ccccc2Sc2ccc(Cl)cc21,.,143,278,.,.,.,.,.
O=C(O)c1cccc(-n2cccc2/C=C2/NC(=O)N(c3ccc(Cl)cc3)C2=O)c1,74[inhibitor],.,63[inhibitor],/,.,.,.,.
CCN(CC)CCN(C(=O)c1ccc2c(c1)CCCC2)c1nc2c(C)cccc2s1,.,29,158,.,.,.,.,.
O=C(c1cccc(C(=O)N2CCN(c3ncccn3)CC2)c1)N1CCN(c2ncccn2)CC1,/,/,/,.,.,/,/,/
O=S1(=O)CCN(Cc2cccc(Cl)c2)CC1,.,.,.,.,.,/,/,/
O=C(N1CCN(c2ccccc2F)CC1)C12CC3CC(CC(C3)C1)C2,.,.,.,.,.,/,/,/
Nc1nc2c(nc(SCc3ccccc3Br)n2C2OC(CO)C(O)C2O)c(=O)[nH]1 (configuration not stated),.,.,.,.,.,/,/,/
CCc1nc(N)nc(N)c1-c1ccc(N(C)Cc2ccccc2)c([N+](=O)[O-])c1,/,/,/,/,.,/,/,/
Cc1ccc(S(=O)(=O)N2CCN(C(=O)c3cc4c(C)nn(-c5ccccc5C)c4s3)CC2)cc1,.,.,.,.,.,/,/,/
CSc1ccc2c(c1)N(CCC1CCCCN1C)c1ccccc1S2 (configuration not stated),.,.,176,.,.,.,.,.
Cc1cccc(C)c1NC(=O)c1ccc(OCc2c(C)noc2C)cc1,/,/,/,.,.,/,/,/
CCOC(=O)C1CCCN(S(=O)(=O)c2cccs2)C1 (configuration not stated),122,.,.,.,.,.,.,.
CN(C)CCCN(C(=O)CCc1ccccc1)c1nc2ccc(F)cc2s1,129,.,.,.,.,.,.,.
NC(=O)c1ccc(NC(=O)COC(=O)C2COc3ccccc3O2)cc1 (configuration not stated),/,/,/,.,.,/,/,/
Cc1cccc(CSc2nc3c(c(=O)[nH]2)CCC3)c1,134,.,.,.,.,.,.,.
CC(=O)N1CCC(=NNC(=O)CSc2cc(C)c(Br)cc2C)CC1,.,.,.,.,.,/,/,/
O=C(COC(=O)C1CCCCC1)Nc1ccc(N2CCCCC2)cc1,.,47.0,150.0,.,.,.,.,.
Nc1c2c(nc3sc4c(c13)CCCCC4)CCCCC2,139,.,.,.,.,.,.,.
